40 sequences from publication PMC12820563, “FoxP3 forms a head-to-head dimer in vivo and stabilizes its multimerization on adjacent microsatellites” can be followed below.

In all, about 16,000 sequences were measured (“rpm ratio (pull-down/input)”: median about 0.5, highest 2% from about 5.5 on). This is one part of a sample in which the highest values are shown more often than they occur.

The experiment deals with T1, MBP-FoxP3dN (Mus musculus, UniProt Q99JB6 188-423).
T1 sequence: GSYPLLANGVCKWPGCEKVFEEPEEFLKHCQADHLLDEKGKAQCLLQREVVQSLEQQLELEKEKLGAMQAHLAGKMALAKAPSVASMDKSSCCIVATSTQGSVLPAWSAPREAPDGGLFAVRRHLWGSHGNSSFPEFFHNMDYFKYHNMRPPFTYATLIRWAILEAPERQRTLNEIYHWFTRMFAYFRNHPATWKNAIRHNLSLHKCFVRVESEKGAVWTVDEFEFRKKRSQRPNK
As to the kind of experiment: PD-seq (MBP pull-down with sequencing); 20 mM Tris-HCl pH 7.5, 100 mM NaCl, 1.5 mM MgCl2, 0.4 uM protein, 0.1 uM dsDNA library, 30 min, room temperature, amylose pull-down; high values mean tight binding. To be noted: protein: recombinant; tags: His6-MBP; chain copies: 2; dsDNA, one strand shown. The essentials:
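A fragment of mouse FoxP3 or FoxP1 without its N-terminus, carrying a His6-MBP tag and produced in E. coli, was combined at 0.4 µM with a 0.1 µM degenerate double-stranded DNA library filled in with Klenow. The mixture sat for 30 min at room temperature in Tris pH 7.5 buffer containing NaCl and MgCl2. Protein–DNA complexes were captured on amylose resin, washed three times, and the DNA was freed with proteinase K, barcoded by PCR and sequenced on Illumina. Binding is expressed as reads-per-million enrichment of pull-down over input, with replicates pooled.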
In the case of “GATGATTGTTCTCCCAGCTGATGAATTTCTGGTGTCGAGTAAACAAATTTTCCTAATCTTTCTGTTCAAGCGCCATCTAC”, the binding signal was 0.353 RPM ratio (pull-down/input).

Turning to “GATGATTGTTCTCCCAGCTGATGAATTGTGGCATTCGAGTAAACAAATTTTCCTAATCTTTCTGTTCAAGCGCCATCTAC”, the binding signal was 6.18 RPM ratio (pull-down/input).

Turning to “GATGATTGTTCTCCCAGCTGATGAATTTCTGTTATCGAGTAAACAAATTTTCCTAATCTTTCTGTTCAAGCGCCATCTAC”, the binding signal was 1.07 RPM ratio (pull-down/input).

On to “GATGATTGTTCTCCCAGCTGATGAATTTGCATCTTCGAGTAAACAAATTTTCCTAATCTTTCTGTTCAAGCGCCATCTAC”, for which the binding signal is 7.16 RPM ratio (pull-down/input).

On to “GATGATTGTTCTCCCAGCTGATGAATTTGCAGCATCGAGTAAACAAATTTTCCTAATCTTTCTGTTCAAGCGCCATCTAC”, for which the binding signal is 1.6 RPM ratio (pull-down/input).

Turning to “GATGATTGTTCTCCCAGCTGATGAATTGTTCACGTCGAGTAAACAAATTTTCCTAATCTTTCTGTTCAAGCGCCATCTAC”, the binding signal is 0.396 RPM ratio (pull-down/input).

“GATGATTGTTCTCCCAGCTGATGAATTGCCCGAGTCGAGTAAACAAATTTTCCTAATCTTTCTGTTCAAGCGCCATCTAC”: the binding signal was 0.303 RPM ratio (pull-down/input).

With “GATGATTGTTCTCCCAGCTGATGAATTCCTTTGGTCGAGTAAACAAATTTTCCTAATCTTTCTGTTCAAGCGCCATCTAC”, the binding signal was 0.395 RPM ratio (pull-down/input).

Turning to “GATGATTGTTCTCCCAGCTGATGAATTGCGCATCTCGAGTAAACAAATTTTCCTAATCTTTCTGTTCAAGCGCCATCTAC”, the binding signal is 8.03 RPM ratio (pull-down/input).

As for “GATGATTGTTCTCCCAGCTGATGAATTGCATTGTTCGAGTAAACAAATTTTCCTAATCTTTCTGTTCAAGCGCCATCTAC”, the binding signal is 4.05 RPM ratio (pull-down/input).

In the case of “GATGATTGTTCTCCCAGCTGATGAATTCAACACCTCGAGTAAACAAATTTTCCTAATCTTTCTGTTCAAGCGCCATCTAC”, the binding signal is 0.553 RPM ratio (pull-down/input).

With “GATGATTGTTCTCCCAGCTGATGAATTTTGTGTTTCGAGTAAACAAATTTTCCTAATCTTTCTGTTCAAGCGCCATCTAC”, the binding signal is 5.3 RPM ratio (pull-down/input).

Regarding “GATGATTGTTCTCCCAGCTGATGAATTCTATAGTTCGAGTAAACAAATTTTCCTAATCTTTCTGTTCAAGCGCCATCTAC”, the binding signal is 0.74 RPM ratio (pull-down/input).

In the case of “GATGATTGTTCTCCCAGCTGATGAATTAGTTTTCTCGAGTAAACAAATTTTCCTAATCTTTCTGTTCAAGCGCCATCTAC”, the binding signal is 4.62 RPM ratio (pull-down/input).

As for “GATGATTGTTCTCCCAGCTGATGAATTGTAATCTTCGAGTAAACAAATTTTCCTAATCTTTCTGTTCAAGCGCCATCTAC”, the binding signal was 0.84 RPM ratio (pull-down/input).

Regarding “GATGATTGTTCTCCCAGCTGATGAATTATTTCTTTCGAGTAAACAAATTTTCCTAATCTTTCTGTTCAAGCGCCATCTAC”, the binding signal was 0.419 RPM ratio (pull-down/input).

Turning to “GATGATTGTTCTCCCAGCTGATGAATTTAGCAGGTCGAGTAAACAAATTTTCCTAATCTTTCTGTTCAAGCGCCATCTAC”, the binding signal is 0.708 RPM ratio (pull-down/input).

In the case of “GATGATTGTTCTCCCAGCTGATGAATTTTGCATTTCGAGTAAACAAATTTTCCTAATCTTTCTGTTCAAGCGCCATCTAC”, the binding signal is 6.44 RPM ratio (pull-down/input).

Turning to “GATGATTGTTCTCCCAGCTGATGAATTCTCGGCATCGAGTAAACAAATTTTCCTAATCTTTCTGTTCAAGCGCCATCTAC”, the binding signal was 0.601 RPM ratio (pull-down/input).

For the sequence “GATGATTGTTCTCCCAGCTGATGAATTTTTTATGTCGAGTAAACAAATTTTCCTAATCTTTCTGTTCAAGCGCCATCTAC”, the binding signal is 0.31 RPM ratio (pull-down/input).

As for “GATGATTGTTCTCCCAGCTGATGAATTTAAACGCTCGAGTAAACAAATTTTCCTAATCTTTCTGTTCAAGCGCCATCTAC”, the binding signal was 0.381 RPM ratio (pull-down/input).

On to “GATGATTGTTCTCCCAGCTGATGAATTATCGCATTCGAGTAAACAAATTTTCCTAATCTTTCTGTTCAAGCGCCATCTAC”, for which the binding signal was 6.64 RPM ratio (pull-down/input).

Regarding “GATGATTGTTCTCCCAGCTGATGAATTCGGCACATCGAGTAAACAAATTTTCCTAATCTTTCTGTTCAAGCGCCATCTAC”, the binding signal is 0.778 RPM ratio (pull-down/input).

Regarding “GATGATTGTTCTCCCAGCTGATGAATTGTAACCATCGAGTAAACAAATTTTCCTAATCTTTCTGTTCAAGCGCCATCTAC”, the binding signal is 1.1 RPM ratio (pull-down/input).

On to “GATGATTGTTCTCCCAGCTGATGAATTTTGACCATCGAGTAAACAAATTTTCCTAATCTTTCTGTTCAAGCGCCATCTAC”, for which the binding signal is 0.551 RPM ratio (pull-down/input).

Take “GATGATTGTTCTCCCAGCTGATGAATTGGGAGATTCGAGTAAACAAATTTTCCTAATCTTTCTGTTCAAGCGCCATCTAC”: the binding signal is 0.372 RPM ratio (pull-down/input).

With “GATGATTGTTCTCCCAGCTGATGAATTCTATATATCGAGTAAACAAATTTTCCTAATCTTTCTGTTCAAGCGCCATCTAC”, the binding signal was 1.18 RPM ratio (pull-down/input).

On to “GATGATTGTTCTCCCAGCTGATGAATTGGAACTCTCGAGTAAACAAATTTTCCTAATCTTTCTGTTCAAGCGCCATCTAC”, for which the binding signal is 0.343 RPM ratio (pull-down/input).

As for “GATGATTGTTCTCCCAGCTGATGAATTAACAAATTCGAGTAAACAAATTTTCCTAATCTTTCTGTTCAAGCGCCATCTAC”, the binding signal is 0.494 RPM ratio (pull-down/input).

Take “GATGATTGTTCTCCCAGCTGATGAATTATCAGCCTCGAGTAAACAAATTTTCCTAATCTTTCTGTTCAAGCGCCATCTAC”: the binding signal is 0.468 RPM ratio (pull-down/input).

As for “GATGATTGTTCTCCCAGCTGATGAATTACGTTGCTCGAGTAAACAAATTTTCCTAATCTTTCTGTTCAAGCGCCATCTAC”, the binding signal is 1.14 RPM ratio (pull-down/input).

Regarding “GATGATTGTTCTCCCAGCTGATGAATTGTGGACCTCGAGTAAACAAATTTTCCTAATCTTTCTGTTCAAGCGCCATCTAC”, the binding signal was 0.571 RPM ratio (pull-down/input).

Take “GATGATTGTTCTCCCAGCTGATGAATTGCCATCTTCGAGTAAACAAATTTTCCTAATCTTTCTGTTCAAGCGCCATCTAC”: the binding signal is 1.07 RPM ratio (pull-down/input).

With “GATGATTGTTCTCCCAGCTGATGAATTGTCTGTATCGAGTAAACAAATTTTCCTAATCTTTCTGTTCAAGCGCCATCTAC”, the binding signal was 0.624 RPM ratio (pull-down/input).

Take “GATGATTGTTCTCCCAGCTGATGAATTTGATTGCTCGAGTAAACAAATTTTCCTAATCTTTCTGTTCAAGCGCCATCTAC”: the binding signal is 5.45 RPM ratio (pull-down/input).

Regarding “GATGATTGTTCTCCCAGCTGATGAATTCTGGCATTCGAGTAAACAAATTTTCCTAATCTTTCTGTTCAAGCGCCATCTAC”, the binding signal was 4.83 RPM ratio (pull-down/input).

In the case of “GATGATTGTTCTCCCAGCTGATGAATTTCGCCTTTCGAGTAAACAAATTTTCCTAATCTTTCTGTTCAAGCGCCATCTAC”, the binding signal is 5.39 RPM ratio (pull-down/input).

Turning to “GATGATTGTTCTCCCAGCTGATGAATTGTTGTTGTCGAGTAAACAAATTTTCCTAATCTTTCTGTTCAAGCGCCATCTAC”, the binding signal is 7.65 RPM ratio (pull-down/input).

Regarding “GATGATTGTTCTCCCAGCTGATGAATTCGGGCATTCGAGTAAACAAATTTTCCTAATCTTTCTGTTCAAGCGCCATCTAC”, the binding signal is 4.9 RPM ratio (pull-down/input).

For “GATGATTGTTCTCCCAGCTGATGAATTCTTACGCTCGAGTAAACAAATTTTCCTAATCTTTCTGTTCAAGCGCCATCTAC”, the binding signal is 0.256 RPM ratio (pull-down/input).
